In ChEMBL document CHEMBL4513216, “Probing the Open Global Health Chemical Diversity Library for Multistage-Active Starting Points for Next-Generation Antimalarials” (ACS Infect Dis, 2020):
In all, about 69,000 compounds went through this assay and about 8,600 (12%) showed an effect of 50% or more. The list comes from a sample in which strong results are over-represented; it also holds similar structures and randomly drawn compounds.

system: Plasmodium berghei; assay: Screen against P. berghei liver stage (PbLuc), transformed with Luciferase, at 10uM; format: functional, HepG2; conditions: tested at 10 uM

Compound | INHIBITION [%]
Cc1nc2ccccn2c1CC(=O)N[C@@H]1CC[C@@H](N2CCCC2)[C@@H]1O | -6.92
Cc1noc(C)c1CN1CC[C@H]2OCC[C@@H](C(=O)N3CCCO3)[C@@H]2C1 | 34.1
Cc1noc(C)c1CC(=O)NCC(CC(C)C)N1CCOCC1 (stereo not drawn) | 62.8
CSc1ncc(CNCC2(N3CCCCC3)Cc3ccccc3C2)cn1 | 72.4
CCOCC1COCCC12CCN(C(=O)CCOC)CC2 (stereo not drawn) | 8.67
Cc1ncsc1CNCC(C)c1nc2ccccc2o1 (stereo not drawn) | 50
CC(NCc1ccccc1O)c1ccc(-n2ccnc2)cc1 (stereo not drawn) | 61.9
Cc1ccc(C(=O)N(C)Cc2ccc3c(c2)OCCO3)c(=O)[nH]1 | -11.6
CCCN1CCC(NC(=O)c2ccnc(SCC)c2)CC1 | 49.7
Cc1ccc(N2CCCN(C(=O)CCc3ccsc3)CC2)nn1 | 1.04
Cc1cnc(N2C(=O)CSC2c2ccc(F)cc2)s1 (stereo not drawn) | 44.8
Cc1nc2[nH]cnc(Nc3ccn(C)n3)c-2n1 | 25.9
CC(C)c1cc(C(=O)NCCc2nc(-c3cccnc3)n[nH]2)[nH]n1 | 12.365
O=C(O)C1(Cc2ccc(-c3cccs3)cc2)CCNC1 (stereo not drawn) | 35.55
Cn1cnc2c(N3CCCC3)nc(C3CCNCC3)cc21 | 32.7
O=S(=O)(c1ccccc1Cl)N1CCc2nc(C3CCNCC3)ncc2C1 | 75.6
CCC[C@@H]1CN(c2ncnc3sccc23)C[C@H]1NS(C)(=O)=O | 27.2
CN(C)c1nccc(C2CCCCN2Cc2cnn3cccnc23)n1 (stereo not drawn) | -29.9
CN1C(=O)CN(C(=O)c2ccc(=O)n(C)c2)c2ccccc21 | 60.5
Cc1nc(N2CCOCC2)nc2c1COCC21CCN(CC2CC2)C1 (stereo not drawn) | 36.9
CN(C)CC(=O)N1CCc2sc(C(=O)NCC3CC3)cc21 | -17.1
c1cncc(-c2nccc(CN3CCCC3)n2)c1 | 51.2

Compound | INHIBITION [%]
Cc1cc(C(=O)NC2CCN(CC(N)=O)CC2)nn1C(C)(C)C | -1.54
COCC(=O)N1CCN(Cc2cc(F)cc(Br)c2)CC1 | -10.9
Cc1cc(C)c(CNC(=O)NCc2ccc3c(c2)CCC3)c(=O)[nH]1 | 30.2
c1cnc(-c2nc(CN3CCn4c(nnc4C4CC4)C3)cs2)nc1 | -0.219
COCCN(C/C=C/c1ccccc1)Cc1nccs1 | -12.6
Cc1noc([C@@H]2C[C@H]3OCC[C@H]3N(CC3CCCC3)C2)n1 | 29.9
Cc1nc(N2CC[C@@H](NC(=O)c3cnccn3)[C@H](O)C2)c2ccsc2n1 | 85.1
COc1ccccc1C1CNC(=O)c2nc(-c3nccn3C)[nH]c2C1 (stereo not drawn) | 55.7
Cc1cnn(CC2CCCN2Cc2c(C)noc2C)c1 (stereo not drawn) | 5.983
Cc1cc(C)n(C2CCCN(C(=O)CCNc3ncccn3)C2)n1 (stereo not drawn) | 41.5
N#Cc1ccc(CN2CCCCC2Cn2cccn2)cc1 (stereo not drawn) | -32
CC(C)CN1Cc2c(C(=O)N(C)C)ncn2-c2ccccc2S1(=O)=O | 5.69
COCCN1CC2(CCN(C(=O)c3ccno3)CC2)c2ccccc21 | -14.7
COCCC1(C(=O)O)CCCN(C(=O)c2cc(Cl)ccc2F)C1 (stereo not drawn) | 58.8
Cn1c(CN2CCCCC2)cc(=O)c(O)c1CN1CCCCC1 | 74
CCOc1cc(CNCC2CN(C3CC3)CCO2)ccc1OC (stereo not drawn) | 22.3
COCc1ccccc1CNCc1c(C(C)C)nn(C)c1N(C)C | 20.85
CN(C)[C@@H]1CN(Cc2ccccn2)C[C@H]1c1cn(C)c2ccccc12 | 13.55
COc1ccc(CNC(C)Cn2cccn2)c(OC)c1OC (stereo not drawn) | 25.1
CCC(NC(=O)c1cc(CC(C)C)nn1C)c1cccc(C)n1 (stereo not drawn) | 86.7
CC(C)[C@@H]1CN(C(=O)CCn2ccccc2=O)C[C@H]1NS(C)(=O)=O | 8.53
CC(=O)Nc1ccc(SCC(O)COCc2ccc3c(c2)OCO3)cc1 (stereo not drawn) | 25.8

Compound | INHIBITION [%]
O=C1CCN(C(=O)NCCc2c[nH]c3ccc(Cl)cc23)CCN1 | 1.56
CS(=O)(=O)Nc1cnn(Cc2cccc(Cl)c2)c1 | 29.1
Cc1nccn1Cc1cccc(CNC(=O)c2ccn(C)c(=O)c2)c1 | 53.8
O=C(C1CC1)N1CCC(c2nc(O)c3c(n2)CN(C2CCCC2)CC3)C1 (stereo not drawn) | 5.11
O=C(NCC1CCOCC1)c1cc(-c2ccncc2)c2cnccc2n1 | 17.4
Cc1ccc(CNC(=O)Cc2c(C)nc3c(c2C)c(=O)[nH]n3C)cc1 | 29.4
c1ccc(CN2CCc3c(COCC4CC4)cncc3C2)nc1 | 23.5
COCC(=O)N(C)Cc1cccc(Cl)c1 | 15
Cc1nn(CC(=O)N2CCN(Cc3cnn(C)c3C)CC2)cc1Br | -5.92
Cc1cc(=O)[nH]cc1C(=O)N1Cc2ccccc2N(C)CC1C (stereo not drawn) | 52.6
CCNC(=O)N1CCc2ccc(NC(=O)NCC3CC3)cc21 | 10.7
O=C(C1CCCO1)N1CCCC2(CCN(c3cccnc3)CC2)C1 (stereo not drawn) | 29.5
CSc1nc2ccsc2c(=O)n1CC(=O)N(C)C1CCCCC1 | 26.6
O=C(c1ccoc1)N1CC[C@@H]2O[C@H](COCc3ccccn3)CC[C@@H]21 | 34.1
O=C(c1cc(-c2ccco2)cs1)N1CCCC1 | -12.2
O=C(NCc1cccnc1)[C@@H]1C[C@H]2[C@H](CCN2c2ncc(F)cn2)O1 | 21.8
CCNc1nc2cn(-c3ccc(OC(F)(F)F)cc3)c(=O)c-2c[nH]1 | 45.6
COc1cccc(CN2CCC3(CC2)CCN(c2ncc(F)cn2)C3)c1 | 40.8
Cn1cccc1C(=O)N1CCCC(Cn2cc(CO)nn2)C1 (stereo not drawn) | -2.39
Cc1ccc(NC(=O)CN2CCOCC2)c(F)c1 | 28
Fc1ccc(CN2CCOCC3(CCN(Cc4nccs4)C3)C2)cc1 (stereo not drawn) | 7.24
COCC(=O)N1C[C@@H](c2cccc(OC)c2)[C@@]2(CCCCC(=O)N2)C1 | -4.87

Compound | INHIBITION [%]
Cc1nc(C(Cc2ccsc2)NC(=O)CN2CCOCC2)sc1C (stereo not drawn) | 30.45
CCN1C[C@H]2[C@@H](C1)N(S(=O)(=O)c1ccccc1)CC[C@H]2OC | 41.6
CCCS(=O)(=O)N1CCOCC2(CCN(c3ccccn3)C2)C1 (stereo not drawn) | 20.5
O=C(CC1CC1)N1C[C@@H]2CCN(c3cnccn3)C[C@@H]2C1 | 15.7
Cc1nc(C)n(C2CCCN(C(=O)c3cc(C4CC4)on3)C2)n1 (stereo not drawn) | 29.2
c1cc2c(cc1CN1CCN(Cc3noc(C4CC4)n3)CC1)OCO2 | -28
O=C(NCC(=O)N1CCCCC1)c1sccc1C1CC1 | 17.2
CC(C)c1nccn1-c1cccc(C2CCCN(S(=O)(=O)N(C)C)C2)n1 (stereo not drawn) | 50.1
CCNc1cc2c(nn1)CCN(C(=O)c1ccc(-n3cnnc3)cc1)C2 | 19.6475
Cc1nn(C)cc1S(=O)(=O)NCC(C)Cn1cc(Cl)cn1 (stereo not drawn) | 18.4
Cc1cccc(C)c1NC(=O)CN(C)C(C)c1nc(C(C)(C)C)no1 (stereo not drawn) | 34.6
CC(=O)N1CCC[C@@H](NCc2cccc(F)c2)[C@@H]1c1ccc(C)s1 | -32.2
OCC1CCCN(c2ncnc3c2Cc2ccccc2OC3)C1 (stereo not drawn) | 32.1
C=Cc1ccc(CN2C(=O)C3(CCNCC3)Nc3ccccc32)cc1 | 87.8
COc1cc(CN(C)Cc2ccncc2)c(SC)cc1OC | 39.3
CCC(NC(=O)c1nn(C)cc1C(=O)O)c1ccc(C)cc1C (stereo not drawn) | 32.3
O=C1NC2(CCN(Cc3ccoc3)CC2)CC1c1ccncc1 (stereo not drawn) | 32.4
CO[C@@H]1CCN(Cc2nccs2)C[C@@H]1Cc1ccccc1 | 62.5
Cn1ncc2c1C(COCC1CC1)CN(C(=O)c1ccoc1)C2 (stereo not drawn) | 25.6
CCn1cnnc1CNC(=O)c1ccc(Br)cc1F | 56.5
CC(C)n1nc2c(cc1=O)CN(CCOc1ccccc1C#N)CC2 | 12.7
Cc1noc(C)c1CN1CCC(c2ccnn2CCO)CC1 | -43.5

Compound | INHIBITION [%]
CNc1cc2c(nn1)CCN(C(=O)c1cc(F)cc(F)c1)C2 | 17.7
Cc1nnc2n1CCN(Cc1csc(-c3ncccn3)n1)C2 | 26.4
CCc1nn(C)c(Cl)c1CN1CCN(c2ccc(Cl)nn2)CC1 | 66.6
Cn1cc2c(n1)C(COCC1CC1)CN(Cc1ccccn1)C2 (stereo not drawn) | 12.5
Cc1ncc(COc2cccc3c2NC(=O)CO3)s1 | 8.05
CC(NC(=O)c1cc(-c2cccc(Cl)c2)no1)C(=O)N1CCCC1 (stereo not drawn) | 86.9
CSc1ncc(Cl)c(C(=O)NC(Cc2ccccc2)C(=O)O)n1 (stereo not drawn) | 36.7
COCCn1c(-c2cccc(OC)c2)cnc1NC(=O)NC1CCCC1 | 13.5
CN(Cc1cc(C(C)(C)C)n[nH]1)C(=O)CCC(=O)NC1CCCC1 | 32.1
CN1CCN(C2CCN(CCOc3cccc(F)c3)CC2)C1=O | 5.9
COc1cc(OC)cc(N2CCC(NC(=O)c3cccn3C)CC2)c1 | 62.5
O=C(c1cnccn1)N(CCO)Cc1cc(Br)ccc1F | -7.81
CC(=O)c1cccc(NC(=O)CN2CCCC(C3OCCO3)C2)c1 (stereo not drawn) | 53.4
CC(=O)N[C@@H]1CN(S(=O)(=O)Cc2ccccc2)C[C@H]1C(C)C | 41.6
O=C(c1cc[nH]n1)N1CC[C@@H]2CN(Cc3ccccc3)S(=O)(=O)[C@@H]2CC1 | -23.3
CC(=O)NCCNC(=O)CN1CCOC(Cn2cc(C)cn2)C1 (stereo not drawn) | 25.6
COC(=O)C(NC(=O)C1CC1)c1cc(F)ccc1F (stereo not drawn) | 29.4
CC(c1nc(C2CC2)no1)N1CCN(Cc2ccccc2)CC1 (stereo not drawn) | 27.4
CCC(C)N(Cc1sccc1C)C(=O)c1ccc(S(C)(=O)=O)cc1 (stereo not drawn) | 20.3
CC(=O)NCC(=O)N1C[C@@H]2CC[C@H](Oc3ccccc3Cl)[C@@H]2C1 | 30.8
